# Many of the other results were omitted from the sample, so hits are more common in it than they were.
# FECH inh: inhibitors of human ferrochelatase, primary screen, biochemical, purified FECH, Ni-mesoporphyrin absorbance; calls only at 10 µM (by protocol); Ni-mesoporphyrin absorbance 550 nm; 20,000 tested, 3.3% active; Ferrochelatase, mitochondrial (Homo sapiens), P22830;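 active = enzyme reaction rate more than 3 SD below the solvent-only control wells on the same plate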;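 also: lower slope than DMSO wells means FECH inhibition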
# Target sequence (P22830 whole entry, looked up): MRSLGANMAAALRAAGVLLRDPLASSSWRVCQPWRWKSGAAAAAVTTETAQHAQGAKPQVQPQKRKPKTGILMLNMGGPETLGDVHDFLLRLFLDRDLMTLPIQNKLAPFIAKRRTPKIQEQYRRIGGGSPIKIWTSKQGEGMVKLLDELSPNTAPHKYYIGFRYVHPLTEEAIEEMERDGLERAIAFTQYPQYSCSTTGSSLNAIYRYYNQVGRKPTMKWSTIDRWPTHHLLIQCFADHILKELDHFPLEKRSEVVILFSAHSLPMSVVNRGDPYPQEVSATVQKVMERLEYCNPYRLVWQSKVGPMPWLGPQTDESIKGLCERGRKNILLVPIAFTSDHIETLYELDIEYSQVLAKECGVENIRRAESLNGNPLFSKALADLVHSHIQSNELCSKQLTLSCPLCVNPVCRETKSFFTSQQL
# Active calls of the source: *; i = inactive; + = active, no number.
SMILES,FECH inh
CC(C)(O)C#Cc1ccc(C2CC(=O)Nc3c2cnn3CC2CC2)cc1 (stereo unspecified),i
COc1ccc(CN2CCCN(CC(=O)Nc3ccc(OC)cc3)S2(=O)=O)cc1,i
O=C(CN1CCCC(Nc2ccc3c(c2)OCCO3)C1)Nc1nccs1 (stereo unspecified),i
Cc1nc2sc(C(=O)N3CCC4(CCCO4)CC3)c(C)c2c(=O)[nH]1,i
Cc1ccc(-c2cc(C(=O)Nc3ccc(S(N)(=O)=O)cc3)no2)cc1C,+
CN1CCC2(CC1)CN(C(=O)c1ccc3cccc(F)c3n1)CCN2C,i
CCOC(=O)CCNC(=O)C1CCCN1C(=O)C1CCCCC1 (stereo unspecified),i
COc1ccccc1CC(=O)N1CCC2(CN(C)C(=O)O2)C1 (stereo unspecified),i
CCCc1c(C)nc2ncnn2c1Sc1ccc(NC(=O)c2cccc(Cl)c2)cc1,+
CCSc1ncc(CN2CCCC3(CCN(C(=O)C(C)(C)C)C3)C2)cn1 (stereo unspecified),i
O=S(=O)(c1ccccc1)N1CCN(Cc2cccc(Cn3cccn3)c2)CC1,i
Cc1ccc(NC(=O)C(C)n2nc(-c3ccc(C)c(S(N)(=O)=O)c3)c3c(c2=O)CCCC3)cc1 (stereo unspecified),i
Cc1ccc(C2=CC(c3ccc(C)cc3)n3nc(NS(=O)(=O)c4ccccc4)nc3N2)cc1 (stereo unspecified),+
O=C(NC1CCCCC1)c1nc[nH]c1C(=O)NCC1CC1,i
COc1ccc(Cl)cc1NCc1cc(=O)n2[nH]c(NCc3ccccc3)nc2n1,i
Cc1ccc(N2C(=O)CCS2(=O)=O)cc1S(=O)(=O)N1CCN(c2ccc(F)cc2)CC1,+
CCCc1cc(=O)n2[nH]c(CNc3ccccc3C)nc2n1,+
CCOC(=O)c1cc2ccsc2n1CC(=O)Nc1ccccc1C,i
Cc1nc2nc(-c3ccccc3)nn2c(Sc2ccccc2NC(=O)COc2ccc(Cl)cc2)c1C,+
CCc1ccc(-c2c(-c3ccccc3)ncn2CC(C)n2cncn2)o1 (stereo unspecified),i
COC(=O)c1sc2ccccc2c1S(N)(=O)=O,i
Cc1nc2nc[nH]n2c(=O)c1NC(=O)NCc1ccc(F)cc1,i
COc1ccccc1CNc1nc2nc(CNc3ccccc3)cc(=O)n2[nH]1,i
CCc1cccc(C)c1NC(=O)CN1CCN(Cc2ccccc2C)S1(=O)=O,i
COc1ccc(C(=O)Nc2ccc(Nc3nc(C)cc(Nc4ccccc4)n3)cc2)cc1,i
SMILES,FECH inh
O=C(NCc1coc(-c2ccccc2)n1)c1cn(CC2CCCNC2)nn1 (stereo unspecified),i
CCc1c(C)nc2ncnn2c1Sc1ccc(NC(=O)Nc2ccccc2)cc1,i
COCCNC(=O)CN1c2ccc(Br)cc2-c2ccccc2S1(=O)=O,+
CN1CCCC1CCNC(=O)CCC(=O)NC1CCCC1 (stereo unspecified),i
CCc1csc(CNC(=O)c2ncc[nH]2)n1,+
Cc1cc(=O)n2[nH]c(NCc3ccc(C(=O)Nc4ccc(Br)cc4)cc3)nc2n1,i
COc1ccc(C2C=C(c3ccc(Cl)cc3)Nc3nc(NC(=O)c4ccc(F)cc4)nn32)cc1 (stereo unspecified),i
O=S(=O)(NCc1ccccc1)N1CCCC(OCc2ccccn2)C1 (stereo unspecified),i
CCc1c(C)nc2ncnn2c1Sc1ccc(NS(=O)(=O)c2ccc(C)cc2)cc1,i
COc1ccccc1CNC(=O)c1[nH]cnc1C(=O)NCCc1c[nH]c2ccccc12,i
COC(=O)c1ccc(NC(=O)CN2CCCN(Cc3ccccc3)S2(=O)=O)cc1,i
c1ccc(Cc2n[nH]c(Cn3nc4ccccc4n3)n2)cc1,i
C=CCOc1cccc(NC(=O)CN2c3ccc(Br)cc3-c3ccccc3S2(=O)=O)c1,i
O=C(O)c1ccc(CN2CCN(c3nccc4ccccc34)CC2)cc1,i
Cc1ccc(NC(=O)CN2C(=O)C3CCCCN3c3ccc(S(=O)(=O)N4CCCCC4)cc32)cc1 (stereo unspecified),i
Cc1cc(NC(=O)CN2CCN(CC3CCCO3)CC2)ccc1Cl (stereo unspecified),i
COc1cccc(Nc2nc(N(C)C)nc3c2cnn3-c2ccccc2)c1,i
CCN(CC)c1nc(Nc2ccc(OC)cc2)c2cnn(-c3ccccc3)c2n1,+
Cc1ccc(C)c(NC(=O)NCCc2nc3cccnc3n2C2CCCCC2)c1,i
CCCc1c(C)nc2ncnn2c1Sc1ccccc1NC(=O)c1ccco1,i
CC(C)c1cc(N2Cc3cnn(CCO)c3C2)nc(C(F)(F)F)n1,i
COc1ccc(C(=O)N(Cc2nc3nc(C)cc(C)n3n2)c2cccc(C)c2)cc1OC,i
CCc1ccc([C@H]2N[C@@](CC(C)C)(C(=O)OC)[C@H]3C(=O)N(C)C(=O)[C@@H]23)nc1,i
CCc1nc(CN2C(=O)NC(CC)(C3CCNCC3)C2=O)cs1 (stereo unspecified),i
CCN(CC)c1ncccc1CNC(=O)c1ccc(C)cc1O,i
SMILES,FECH inh
COCc1nc2cccnc2n1C1CCN(S(=O)(=O)c2ccc(NC(C)=O)cc2)CC1,+
CCc1c(C)nc2ncnn2c1Sc1ccc(NC(=O)c2ccccc2OC)cc1,+
CC(C)c1ccc2c(c1)-c1ccccc1S(=O)(=O)N2CC(=O)NCCN1CCOCC1,i
Cc1cccc(NC(=O)CN2C(=O)CC(c3ccccc3)=Nc3ccccc32)c1C,i
CCC(=O)Nc1ccc(S(=O)(=O)NCc2nc3cccnc3n2CC)cc1,i
COc1ccc(S(N)(=O)=O)cc1-c1nc(C(C)C)no1,i
O=C(CN1CCCN(Cc2cccc(F)c2)S1(=O)=O)Nc1ccc(F)c(Cl)c1,i
Cc1ccc(-c2cc(N3CCN(S(=O)(=O)c4ccc(CC(C)C)cc4)CC3)ncn2)cc1,i
COC(=O)c1ccc(NC(=O)N2CCC(n3cnc4cccnc43)CC2)cc1,i
COc1ccc(Cl)cc1NC(=O)NCCc1nc2cccnc2n1Cc1ccc(C)cc1,i
Cc1cccc(CN2CCCN(CC(=O)Nc3ccc(C)cc3C)S2(=O)=O)c1,+
Cc1cc2ccccc2n1CCC(=O)NCc1cncn1CC(C)C,i
Cc1ccccc1Nc1nc(N2CCN(c3ccccc3)CC2)nc2c1cnn2-c1ccccc1,i
Cc1ccc(OCC(=O)Nc2ccccc2Sc2c(C)c(C)nc3ncnn23)cc1,i
CC(C)NCc1cc(=O)n2[nH]c(NCc3ccccc3)nc2n1,i
CCCc1cc(C(=O)N2C[C@@H](N)C[C@H]2C(=O)NC(C)C)ccn1,i
Cc1ccn2c(=O)cc(COc3cccc(NC(=O)C(C)C)c3)nc2c1,+
Cc1ccc(NC(=O)CN2C(=O)CCc3cc(S(=O)(=O)N4CCCC4)ccc32)nc1,i
Cc1cccc(CN2CCN(CC(=O)Nc3ccc(C)c(C)c3)S2(=O)=O)c1,+
C=Cc1cccc(CN2CCN(C)C3(CCN(C)CC3)C2)c1,i
CC(C)CCNC(=O)c1[nH]cnc1C(=O)NC(c1ccccc1)c1ccccc1,i
Cc1ccccc1-c1ncc(CN2[C@@H]3CC[C@H]2CC(O)C3)s1 (stereo partly specified),i
Cc1ncc(CO)c2cc(C3=NS(=O)(=O)c4ccccc4N3)c(=O)oc12,+
COc1ccccc1N(Cc1nc2nc(C)cc(C)n2n1)C(=O)COc1ccc(Cl)cc1,i
CCc1ccccc1NCc1cc(=O)n2[nH]c(NCc3ccccc3)nc2n1,i
CCOc1ccc(N(Cc2nc3nc(C)cc(C)n3n2)C(=O)Cc2ccc(Cl)cc2)cc1,i
CC(C)c1nc(CS(C)(=O)=O)n(-c2cccc3cccnc23)n1,i

# Compound activity (PubChem BioAssay)
